PGC1a acetyl inh = modulators of PGC1a acetylation | U2OS PGC1a acetylation, AlphaScreen anti-acetyl-lysine; with virally co-expressed GCN5 acetyltransferase | inhibition, % at 15.6 µM | actives 0.17% (n = 350,000);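 active = every replicate shows inhibition of at least 40%; inconclusive = mean inhibition at least 40% but some replicate below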;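 note: 0% = neutral control wells and 100% = positive control wells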
PAX8 inh HTS = PAX8 transcriptional activity inhibition; AID 652154; actives 1.2% (n = 360,000); RMG-I TPO-luciferase reporter, SteadyGlo, 24 h; inhibition, % at 12.6 µM;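 active = mean replicate inhibition at least 60% with every replicate also reaching 60%; inconclusive = only one of the two criteria is met; inactive = mean below 60% and not all replicates reaching 60%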;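 note: luciferase light reporting Pax8 driven TPO promoter activity; plate controls were median of neutral control wells for no effect and mitoxantrone controls for full effect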
SIRT5 block = blocks human SIRT5 desuccinylation of peptide | Q9NXA8 | Purified SirT5, succinyl-peptide AMC, trypsin-coupled fluorescence | inhibition, % at 15 µM | actives 1.1% (n = 330,000); in the data active = inhibition above about 15%; inconclusive = no clear call, values can overlap the other calls
Target sequence (Q9NXA8 whole entry, looked up): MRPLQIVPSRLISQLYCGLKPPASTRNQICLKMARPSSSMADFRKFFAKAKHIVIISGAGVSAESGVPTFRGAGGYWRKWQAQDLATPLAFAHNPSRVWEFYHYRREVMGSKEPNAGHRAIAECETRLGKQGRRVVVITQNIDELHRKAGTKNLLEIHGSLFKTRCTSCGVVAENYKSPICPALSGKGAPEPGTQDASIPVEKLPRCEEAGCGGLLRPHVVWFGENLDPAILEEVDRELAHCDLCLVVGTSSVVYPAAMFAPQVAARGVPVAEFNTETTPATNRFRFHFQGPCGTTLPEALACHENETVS
EWS-Fli inh = inhibitors of EWS/Fli oncoprotein transcriptional activity | inhibition, % at 12.6 µM | actives 0.67% (n = 350,000) | A673 NR0B1-luciferase reporter, viability-normalised;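 active = mean inhibition of at least 50% after viability correction, with every replicate also passing that limit; inconclusive = mean reaches 50% but only one of two replicates passes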;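 note: firefly luciferase signal divided by Alamar Blue viability fluorescence both relative to DMSO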
Ecoli rRNA inh = inhibits bacterial ribosomal RNA function over humanized ribosomes; GFP signal change (wild-type ribosome), % (concentration not given with the values); AID 720706; actives 1.6% (n = 350,000); E. coli WT GFP vs humanized-ribosome RFP mutants, fluorescence, 24 h; active compounds read low; DMSO median 0, no signal -100;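 active = significant combined selectivity score with lowered wild-type GFP, culture density cut under 30%, mutant RFP and density less affected; inactive = any of these conditions unmet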
LGR2 antag = blocks bursicon-induced cAMP signaling via Drosophila LGR2 | HEK293 LGR2, CRE-luciferase, bursicon-stimulated, 4 h | inhibition, % at 9.99 µM | actives 0.35% (n = 380,000) | AID 720647;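 active = drop in luminescence signal, shown as inhibition above about 50% in the replicate tests, limit read from the data, passing the limit was not always enough; inconclusive = probably only some replicates passing the limit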;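 note: agonist challenge used bursicon conditioned medium at about half maximal strength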
* marks the source's active call; other numbers are inactive results; ! = not confirmed by another sample. The list is not random: actives were taken first. Their share in the collection is about 3.4%.

O=C(C1CCC(CNS(=O)(=O)c2cccs2)CC1)N1CCN(c2ccc(Cl)cc2)CC1 (centres undefined) was read as PGC1a acetyl inh 20.2, PAX8 inh HTS 68.1*, SIRT5 block 3.7, Ecoli rRNA inh -3.3 and LGR2 antag 33.3.
For COc1ccccc1-c1ccc2c(c1)O[C@H](CN(C)Cc1ccc3c(c1)OCO3)[C@H](C)CN([C@@H](C)CO)S2(=O)=O the results were PGC1a acetyl inh -18.7, PAX8 inh HTS 87.8*, SIRT5 block inconclusive, EWS-Fli inh -30.7, Ecoli rRNA inh -6.7 and LGR2 antag 13.0.
`O=C(C1CCC1)N1CC2(C1)[C@H](c1ccccc1)[C@@H](CO)N2C(=O)CC1CC1` gave PGC1a acetyl inh -1.3, SIRT5 block -1.8, EWS-Fli inh -0.1, Ecoli rRNA inh -0.4 and LGR2 antag 5.8.
`c1ccc(CCc2nn3c(-c4ccncc4)nnc3s2)cc1` gave PGC1a acetyl inh 26.2.
COc1ccccc1N1CCN(S(=O)(=O)c2ccccc2F)CC1 was read as PGC1a acetyl inh -14.0, SIRT5 block 7.9, EWS-Fli inh 0.4, Ecoli rRNA inh -21.8* and LGR2 antag 11.4.
For Cc1cccc(N(C(=O)CNC(=O)c2ccco2)C(C(=O)NC2CCCCC2)c2cccnc2)c1 (centres undefined) the results were PAX8 inh HTS 5.0, SIRT5 block -8.6, EWS-Fli inh 2.1, Ecoli rRNA inh -1.9 and LGR2 antag 20.0.
Cc1noc(C)c1NC(=O)Nc1cccc2c1O[C@H](CN(C)Cc1ccc(Oc3ccccc3)cc1)[C@H](C)CN([C@@H](C)CO)C2=O was read as PGC1a acetyl inh 99.9*, SIRT5 block 3.1, EWS-Fli inh 6.4, Ecoli rRNA inh -3.9 and LGR2 antag 3.1.
For CO[C@@H]1CN(C)C(=O)c2cc(NC(=O)c3nc4ccccc4s3)ccc2OC[C@@H](C)NC[C@H]1C the results were PGC1a acetyl inh -20.0, PAX8 inh HTS 4.6, SIRT5 block 6.0, EWS-Fli inh -17.5, Ecoli rRNA inh -2.3 and LGR2 antag -3.3.
O=C(Nc1ccc([N+](=O)[O-])cc1)NN1CCCCCC1 was read as PGC1a acetyl inh -5.0, PAX8 inh HTS -16.9, EWS-Fli inh -18.5, Ecoli rRNA inh -1.6* and LGR2 antag 2.2.
For O=C(OCc1cnc(Cl)s1)c1cccs1 the results were PGC1a acetyl inh 94.3*, PAX8 inh HTS 3.0, SIRT5 block -3.5, EWS-Fli inh -16.3, Ecoli rRNA inh 3.9 and LGR2 antag -14.1.
Nc1nc(F)nc2c1ncn2[C@@H]1O[C@H](CO)[C@@H](O)[C@H]1O was read as PGC1a acetyl inh 82.6*, PAX8 inh HTS 107.6*, SIRT5 block -0.8, EWS-Fli inh 45.5 and LGR2 antag 75.3*.
O=C(c1ccc(F)cc1)N1CC(=O)N2[C@H](C1)[C@H](c1ccc(C#CC3CCCC3)cc1)[C@@H]2CO was read as PGC1a acetyl inh 1.6, SIRT5 block 1.2, EWS-Fli inh -39.6, Ecoli rRNA inh -32.9 and LGR2 antag -26.4.
Screening COc1ccc(S(=O)(=O)Nc2ccc3c(c2)C(=O)N([C@@H](C)CO)C[C@H](C)[C@@H](CN(C)C(=O)Nc2ccc(F)cc2)OCCCC[C@H](C)O3)cc1 returned PGC1a acetyl inh 1.8, PAX8 inh HTS 84.7*, SIRT5 block 16.1*, EWS-Fli inh -4.4, Ecoli rRNA inh -1.5 and LGR2 antag -19.2.
Screening COc1ccc(COc2cc(-c3cccc(OC)c3)nc3ccc(NC(=O)c4ccc(C)cc4)cc23)cc1 returned PAX8 inh HTS 80.1*, SIRT5 block -4.8, EWS-Fli inh 49.8, Ecoli rRNA inh 14.3 and LGR2 antag 0.1.
CN(C)C(=O)c1ccc(NC(=O)CSc2nc3ccccc3[nH]2)cc1 was read as PAX8 inh HTS -2.4, SIRT5 block -0.6, EWS-Fli inh 3.2, Ecoli rRNA inh -20.6* and LGR2 antag 3.1.
`C[C@H]1CCCCO[C@H](CN(C)Cc2ccc(Cl)c(Cl)c2)[C@@H](C)CN([C@@H](C)CO)C(=O)c2cc(NS(=O)(=O)c3ccc(F)cc3)ccc2O1` gave PGC1a acetyl inh 1.0, PAX8 inh HTS 34.8, SIRT5 block 15.0*, EWS-Fli inh -41.6, Ecoli rRNA inh -4.7 and LGR2 antag 0.9.
`C[C@H](CO)N1C[C@H](C)[C@H](CN(C)C(=O)c2ccccc2F)Oc2ncc(Br)cc2C1=O` gave PGC1a acetyl inh 5.0, PAX8 inh HTS -1.7, SIRT5 block 26.2*!, EWS-Fli inh 1.4, Ecoli rRNA inh 7.7 and LGR2 antag -7.3.
O=C(Nc1ccc(Cl)c([N+](=O)[O-])c1)c1ccco1 was read as PGC1a acetyl inh 28.5, PAX8 inh HTS -2.6, SIRT5 block -6.9, EWS-Fli inh -25.8, Ecoli rRNA inh 3.3 and LGR2 antag 4.7.
Cc1cccc(/C=C2/Sc3ccc(C(=O)NCCN4CCCC4)cc3NC2=O)c1 was read as PGC1a acetyl inh -10.1, PAX8 inh HTS 11.2, SIRT5 block -0.9, Ecoli rRNA inh -56.4 and LGR2 antag -61.3.
Screening COc1cccc(-c2cnc3c(NC=O)cc(-c4cccc(NC(C)=O)c4)cn23)c1 returned PGC1a acetyl inh -5.8, PAX8 inh HTS 12.1, SIRT5 block 5.5, EWS-Fli inh 8.4, Ecoli rRNA inh -5.6 and LGR2 antag -49.2.
`CC(=NN1CC(=O)NC1=O)c1ccc([N+](=O)[O-])o1` gave PGC1a acetyl inh -8.2, PAX8 inh HTS 14.9, SIRT5 block 1.1, EWS-Fli inh 0.9, Ecoli rRNA inh -38.2* and LGR2 antag -0.9.
`C[C@H](CO)N1C[C@H](C)[C@@H](CN(C)Cc2ccc3c(c2)OCO3)Oc2cc(Br)ccc2S1(=O)=O` gave PGC1a acetyl inh 3.5, PAX8 inh HTS 4.9, SIRT5 block -0.7, EWS-Fli inh 4.4, Ecoli rRNA inh -14.0 and LGR2 antag -0.7.
Oc1ccc(N=Nc2ccc3c(c2)OCCO3)c2ncccc12 was read as PGC1a acetyl inh 2.0, PAX8 inh HTS 76.3*, SIRT5 block 1.7, EWS-Fli inh 21.3, Ecoli rRNA inh -0.8 and LGR2 antag -18.7.
